# Rows were chosen to be rich in hits. Some 17% of all compounds tested hit in one or more screens of this group.
# TDP1 cell noCPT = qHTS for Inhibitors of human tyrosyl-DNA phosphodiesterase 1 (TDP1): qHTS in cells in absence of CPT; Potency, µM (series often up to 46.2 µM), without a hit: at the top dose activity change, negative = growth inhibition, usual class: inhibitors; DT40 Tdp1-/- hTDP1 cells, no CPT, ATP luminescence, 48 h; AID 686978, 2013; actives 15% (n = 420,000); also: % is scaled to controls: 0 for no effect and ±100 for the full control effect; nearly all actives have a fitted effect of over 55% in size
#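 Cells were dispensed at 400 per well, compounds added by pin tool, plates incubated ≥48 hr at 37 °C, then CellTiter-Glo added for 30 min at room temperature before luminescence reading. Line: DT40 Tdp1-/- complemented with hTDP1; camptothecin omitted.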
# ClpP mod = qHTS Assay for Activators of ClpP | ATP-dependent Clp protease proteolytic subunit (Bacillus subtilis (strain 168)), P80244 | purified B. subtilis ClpP, FRET peptide cleavage, 20 min | Potency, µM (series often up to 57.5 µM), for inactives: top-dose activity change, negative = active | actives 1.9% (n = 340,000) | AID 651965, 2013; active = well fitted falling curve with a large enough effect; inconclusive = small, poorly fitted or top-dose-only effect; inactive = no such curve, though single readings can be large or run the other way; also: the source files actives as falling curves though it sought activators and does not explain the sign; nearly all actives have a fitted effect of over 65% in size
#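 ClpP 10 microg/mL final, pH 8 Tris/KCl buffer with BSA, glycerol, Tween-20; compound pinned in; FRET-FV substrate; RT 20 min; Ex320/Em430; ΔFRET vs ADEP 5.8 microM, DMSO, no enzyme.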
# TDP1 inh = blocks human tyrosyl-DNA phosphodiesterase 1. actives 0.28% (n = 350,000). Q9NUW8. Potency, µM (top dose mostly 130 µM), for the others: top-dose activity change, negative = inhibition, most hits filed as inhibitors. recombinant TDP1, AlphaScreen DNA substrate cleavage; also: % is scaled to controls: 0 for no effect and ±100 for the full control effect; nearly all actives have a fitted effect of over 40% in size
#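 Signal: AlphaScreen proximity between streptavidin donor and anti-FITC acceptor beads on intact substrate. Reaction: Tdp1 1 nM, substrate 15 nM final, 5 min RT after 15 min compound preincubation.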
# DT40 TDP1 CPT = growth inhibition of DT40 Tdp1-/-;hTDP1 cells with camptothecin (screen for TDP1 inhibitors); Potency, µM (top dose mostly 46.2 µM), for inactives: at the highest dose activity change, negative = growth inhibition, actives largely listed as inhibitors; actives 12% (n = 420,000); AID 686979; chicken DT40 Tdp1-/-;hTDP1 cells + 20 nM CPT, ATP luminescence, 48 h; also: % is scaled to controls: 0 for no effect and ±100 for the full control effect; nearly all actives have a fitted effect of over 55% in size
#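 Chicken DT40 Tdp1-/- cells complemented with human TDP1, 400 cells/well, exposed to compounds plus 20 nM camptothecin for at least 48 h at 37 C; viability read as ATP content by CellTiter-Glo luminescence.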
# The depositor's hits bear a star; ? = inconclusive; . = not tested or not shown; [ ] = another dose, or the depositor's remark. Unless noted, calls follow the shape of the dose curve; as a rule, active = well fitted curve in the direction sought with a large enough effect; inconclusive = small, poorly fitted or top-dose-only effect, or another doubt; inactive = no such curve, though single readings can be large; an effect the other way counts as inactive or inconclusive. Potency is read from the fitted curve at half-maximal effect.
SMILES,TDP1 cell noCPT,ClpP mod,TDP1 inh,DT40 TDP1 CPT
O=C(Cc1ccccc1)Nc1sc2c(c1C(=O)Nc1ccc(Br)cc1)CCCC2,21µM*,?,5%[12.3 µM],12µM*
Cc1ccc(CCNc2ncnc3onc(C)c23)cc1,0.82µM*,1%,-4%,1.8µM*
O=C1OC(c2ccccc2)=N/C1=C\C=C\c1ccco1,-12%,.,45µM*,-30%
CCOC(=O)c1c(-c2ccc(OC)cc2)oc2c1C(OC(C)=O)CCC2 (centres undefined),21µM*,5%,.,?
CCCOc1ccc(NC(=O)CC2C(=O)N(CC)C(=S)N2Cc2cccs2)cc1 (centres undefined),?,0%,2%,?
Cc1ccc(C)c(NC(=O)CCCN2C(=O)C(c3ccccc3)Oc3cccnc32)c1 (centres undefined),23µM*,-1%,0%,18µM*
CCCC/C=C/C(NC(=O)Oc1cccc(C(F)(F)F)c1)c1ccccc1 (centres undefined),.,.,-5%,.
Cc1cccc(NC(=O)CN(C)S(=O)(=O)c2ccc3c(c2)CCC(=O)N3)c1C,-21%,-1%,6%,-13%
Nc1c(C(=O)Nc2ccc(Cl)cc2F)sc2nc(-c3cccs3)ccc12,?,-18%,.,?
COc1ccc(CNc2nc3nc(C)cc(C)n3n2)cc1,-10%,?,3%,1%
Cc1ccc(CSCc2ccc(C(=O)NC3CCCC3)o2)cc1,-2%,-3%,0%,5%
CCOC(=O)c1nc(Nc2ccc(C(=O)O)cc2)c2ccccc2n1,-23%,1%,3%,-2%
COc1cc(/C=N/NC(=O)c2cc(C)oc2C)ccc1O,-16%,.,3%,-10%
Cc1ccc(Nc2c3c(nc4nncn24)CCC3)cc1C,16µM*,1%,2%,?
COc1ccc(OC)c(-c2nc(C(N)=O)c3[nH]c(=O)n(-c4ccc(F)cc4)c3n2)c1,-7%,-5%,1%,-18%
Cc1nc(N2CCCC2)c2c(C(=O)N3CCN(c4cc(Cl)ccc4C)CC3)c(C)oc2n1,18µM*,-2%,.,?
Cc1cccc(-c2nc3c4ccccc4nc(N4CCN(c5ccccc5F)CC4)n3n2)c1,-8%,-7%,1%,-2%
O=C(NC1CC(=O)N(c2ccccc2)C1)c1ccc(S(=O)(=O)N2CCCC2)cc1 (centres undefined),?,2%,8%,?
COCCN(Cc1ccccc1)C(=O)c1cccc(S(=O)(=O)N2CCCc3ccccc32)c1,9.2µM*,-1%,1%,13µM*
Fc1cccc(Cc2noc(CN3CCC(c4ccncc4)CC3)n2)c1,13µM*,-1%,-4%,18µM*
CCS(=O)(=O)Nc1cccc(-c2nc3cccnc3s2)c1,?,-2%,.,-10%
CCc1ccc(NC(=O)c2ccc3nc(C(C)C)oc3c2)cc1,18µM*,-5%,4%,?
O=C(Nc1cccnc1)c1ccc([N+](=O)[O-])cc1Cl,4%,0%,-3%,-15%
O=S(=O)(Nc1ccc(OC(F)(F)F)cc1)c1ccc(N2CCCCS2(=O)=O)cc1,21µM*,-1%,6%,21µM*
CC(=O)N1c2ccc(S(=O)(=O)N3CCC(C(=O)NCCc4ccc(Cl)cc4)CC3)cc2CC1C (centres undefined),10µM*,-1%,1%,16µM*
SMILES,TDP1 cell noCPT,ClpP mod,TDP1 inh,DT40 TDP1 CPT
O=C(CCl)N1c2ccccc2Sc2ccc3ccccc3c21,2.3µM*,-6%,.,3.7µM*
CCCc1cnc2c(c1SCC(=O)NCc1ccc(C)cc1)c(=O)n(C)c(=O)n2C,-17%,0%,5%,-8%
CCOc1ccc(CC(=O)N2CCN=C2SCc2ccc([N+](=O)[O-])cc2)cc1,29µM*,.,5%,?
COc1cc(C)c(C(=O)Oc2cc(C)c(C(=O)O)c(O)c2C)c(O)c1C,?,1%,.,?
Cc1cnc(C)c(Nc2nc(C(N)Cc3ccc(Cl)cc3)cs2)n1 (centres undefined),18µM*,-2%,.,8.2µM*
O=C(O)C1=C(C(=O)O)C2C=CC1C2,-13%,.,.,-4%
C#CCN(C[C@H]1[C@H](OC(=O)NCc2ccccc2F)[C@H](OC(=O)NCc2ccccc2F)C[C@H]2C(=O)N(c3ccccc3)C(=O)[C@@H]12)S(=O)(=O)c1ccc(C)cc1,?,-1%,.,-13%
CCCCCC(=O)N1C[C@@H](n2cc(-c3ccc(F)cc3)nn2)[C@H](O)C[C@@H]1c1ccc(OC)cc1,?,-5%,.,?
Cc1ccccc1Cn1nnc2sc3c(c2c1=O)CCCC3,?,-2%,0%,?
COc1ccccc1CNC(=O)C1CCCN(S(=O)(=O)c2cccc3nsnc23)C1 (centres undefined),?,.,3%,?
CCC(=O)N1CCc2cc(S(=O)(=O)NCCC(=O)N3CCN(c4ccccc4)CC3)ccc21,21µM*,1%,6%,?
COC(=O)c1ccc(CSc2ncnc3c2sc2nc(N4CCOCC4)c4c(c23)CCCC4)o1,18µM*,?,.,?
COc1ccc(C2CC(=O)c3c([nH]c(C(=O)OC4CCCCCC4)c3C)C2)cc1 (centres undefined),?,-2%,0%,?
COCCN1CCN(C(=O)c2ccc3nc(Cc4ccc(OC)c(OC)c4)oc3c2)CC1,6.5µM*,-23%,4%,12µM*
CCC(=O)N[C@@H]1c2ccccc2C2(CCN(Cc3[nH]c4c(Cl)cccc4c3C)CC2)[C@H]1OC,-26%,.,.,-14%
Cc1ccc(Cl)cc1NC(=O)c1cc2ccccc2cc1O,2.9µM*,-2%,6%,2.6µM*
CCc1nc2ccc(C(=O)NCCCN3CCN(c4ccccc4F)CC3)cc2nc1CC,23µM*,.,.,?
Cc1c(Cl)cccc1N=Cc1ccc([N+](=O)[O-])s1,?,2%,2%,?
CCCCC12CN3CC(C)(CN(C1)C3c1c[nH]c3ccccc13)C2=O (centres undefined),?,1%,2%,?
Cc1nn(C)c(C)c1CN(C)S(=O)(=O)c1ccc(F)cc1,21µM*,-3%,1%,?
Cc1ccc(NC(=O)c2c(NC(=O)Cc3ccccc3)sc3c2CCC3)cc1,?,-3%,-8%[12.3 µM],-1%
CC(=O)O[C@]1(C(C)=O)CC[C@H]2[C@@H]3C=C(C)C4=CC(=O)CC[C@@H]4[C@H]3CC[C@@]21C,4.6µM*,-1%,.,?
COc1ccc(/C=c2\s/c(=C/C(=O)c3ccc(C)cc3)[nH]c2=O)cc1OC,18µM*,1%,0%,?
CS(=O)(=O)c1ccc(Sc2nc3ccccc3[nH]2)c([N+](=O)[O-])c1,?,-2%,8%,?
Cc1ccc(S(=O)(=O)N2CCOC23CCN(C(=O)C(=O)NCc2ccccc2)CC3)cc1,-24%,1%,-12%[0.505 µM],?
CCOc1ccc(NC(=O)c2cc3cc(C)ccc3n2C)cc1,-21%,5%,4%,-4%

# From PubChem BioAssay
